# In PMC11062922 (Nature Chemical Biology, 2023):
# pIC50: −log10 of the molar value. Like-named read-outs stand apart in the source and are kept apart here.
# How the values were obtained:
# GAK = test system: GAK; design: species or system human, MV4-11 + K-562 + COLO205 + SK-N-BE2 + OVCAR-8; details: read-out: apparent Kd, compound concentrations: 100 nM and 1000 nM (sheet 'Samples'), n = 1
# PKN3 [1] = test system: PKN3; design: species or system human, MV4-11 + K-562 + COLO205 + SK-N-BE2 + OVCAR-8; details: read-out: apparent Kd, compound concentrations: 100 nM and 1000 nM (sheet 'Samples'), n = 1;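 as to pIC50: NanoBRET target engagement in HEK293T cells transiently expressing full-length PKN3 with C-terminal NanoLuc, displacement of fluorescent tracer K5 (500 nM), BRET read after 2 h equilibration at 37 °C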
# RET = test system: RET; design: species or system human, MV4-11 + K-562 + COLO205 + SK-N-BE2 + OVCAR-8; details: read-out: apparent Kd, compound concentrations: 100 nM and 1000 nM (sheet 'Samples'), n = 1
# PKN3 [2] = details: hek293t cells
# AAK1 = test system: AAK1; design: species or system human, MV4-11 + K-562 + COLO205 + SK-N-BE2 + OVCAR-8; details: read-out: apparent Kd, compound concentrations: 100 nM and 1000 nM (sheet 'Samples'), n = 1
# BMP2K = test system: BMP2K; design: species or system human, MV4-11 + K-562 + COLO205 + SK-N-BE2 + OVCAR-8; details: read-out: apparent Kd, compound concentrations: 100 nM and 1000 nM (sheet 'Samples'), n = 1
# CLK1 = test system: CLK1; design: species or system human, MV4-11 + K-562 + COLO205 + SK-N-BE2 + OVCAR-8; details: read-out: apparent Kd, compound concentrations: 100 nM and 1000 nM (sheet 'Samples'), n = 1
# CSNK2A1;CSNK2A3 = test system: CSNK2A1;CSNK2A3; design: species or system human, MV4-11 + K-562 + COLO205 + SK-N-BE2 + OVCAR-8; details: read-out: apparent Kd, compound concentrations: 100 nM and 1000 nM (sheet 'Samples'), n = 1
# CSNK2A2 = test system: CSNK2A2; design: species or system human, MV4-11 + K-562 + COLO205 + SK-N-BE2 + OVCAR-8; details: read-out: apparent Kd, compound concentrations: 100 nM and 1000 nM (sheet 'Samples'), n = 1
# FLT3 = test system: FLT3; design: species or system human, MV4-11 + K-562 + COLO205 + SK-N-BE2 + OVCAR-8; details: read-out: apparent Kd, compound concentrations: 100 nM and 1000 nM (sheet 'Samples'), n = 1
# FLT4 = test system: FLT4; design: species or system human, MV4-11 + K-562 + COLO205 + SK-N-BE2 + OVCAR-8; details: read-out: apparent Kd, compound concentrations: 100 nM and 1000 nM (sheet 'Samples'), n = 1
# GSK3A = test system: GSK3A; design: species or system human, MV4-11 + K-562 + COLO205 + SK-N-BE2 + OVCAR-8; details: read-out: apparent Kd, compound concentrations: 100 nM and 1000 nM (sheet 'Samples'), n = 1
# GSK3B = test system: GSK3B; design: species or system human, MV4-11 + K-562 + COLO205 + SK-N-BE2 + OVCAR-8; details: read-out: apparent Kd, compound concentrations: 100 nM and 1000 nM (sheet 'Samples'), n = 1
# MELK = test system: MELK; design: species or system human, MV4-11 + K-562 + COLO205 + SK-N-BE2 + OVCAR-8; details: read-out: apparent Kd, compound concentrations: 100 nM and 1000 nM (sheet 'Samples'), n = 1
# NUAK1 = test system: NUAK1; design: species or system human, MV4-11 + K-562 + COLO205 + SK-N-BE2 + OVCAR-8; details: read-out: apparent Kd, compound concentrations: 100 nM and 1000 nM (sheet 'Samples'), n = 1
# PAK4 = test system: PAK4; design: species or system human, MV4-11 + K-562 + COLO205 + SK-N-BE2 + OVCAR-8; details: read-out: apparent Kd, compound concentrations: 100 nM and 1000 nM (sheet 'Samples'), n = 1
# PKN1 = test system: PKN1; design: species or system human, MV4-11 + K-562 + COLO205 + SK-N-BE2 + OVCAR-8; details: read-out: apparent Kd; compound concentrations: 100 nM and 1000 nM (sheet 'Samples'), CATDS: 1.0348059231995501E-2; n = 1
# Q6ZSR9 = Q6ZSR9 (human, UniProt Q6ZSR9); design: species or system MV4-11 + K-562 + COLO205 + SK-N-BE2 + OVCAR-8; details: read-out: apparent Kd, compound concentrations: 100 nM and 1000 nM (sheet 'Samples'), n = 1
# SIK2 = test system: SIK2; design: species or system human, MV4-11 + K-562 + COLO205 + SK-N-BE2 + OVCAR-8; details: read-out: apparent Kd, compound concentrations: 100 nM and 1000 nM (sheet 'Samples'), n = 1
# CLK4 = test system: CLK4; design: species or system human, MV4-11 + K-562 + COLO205 + SK-N-BE2 + OVCAR-8; details: read-out: apparent Kd; compound concentrations: 100 nM and 1000 nM (sheet 'Samples'), CATDS: 1.78351826711012E-2; n = 1
# Q6ZSR9, sequence (Q6ZSR9 whole entry, looked up): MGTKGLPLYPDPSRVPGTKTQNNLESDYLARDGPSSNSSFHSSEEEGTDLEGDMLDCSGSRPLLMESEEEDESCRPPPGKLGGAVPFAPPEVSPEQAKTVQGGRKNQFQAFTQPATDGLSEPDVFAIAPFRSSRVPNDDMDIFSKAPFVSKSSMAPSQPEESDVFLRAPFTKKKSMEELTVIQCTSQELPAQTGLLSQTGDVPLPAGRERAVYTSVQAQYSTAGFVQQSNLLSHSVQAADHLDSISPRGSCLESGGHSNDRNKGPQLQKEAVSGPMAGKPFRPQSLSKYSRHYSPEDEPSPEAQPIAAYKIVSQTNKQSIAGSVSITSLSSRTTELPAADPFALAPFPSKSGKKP
compound,measurement,setting,value
CCn1c(-c2nonc2N)nc2c(-c3ccccc3)ncc(OCCCN)c21.CCn1c(-c2nonc2N)nc2c(-c3ccccc3)ncc(OCCCN)c21.O=C(O)C(F)(F)F.O=C(O)C(F)(F)F [GSK260205A],potency estimated from few doses,GAK; CATDS: 2.96050281932086E-2,1380 nM
same,potency estimated from few doses,PKN3 [1]; CATDS: 0.85080270266883096,1.1 nM
same,potency estimated from few doses,RET; CATDS: 8.7615337764420001E-2,99.7 nM
same,pIC50,"PKN3 [2]; read-out: Average, SD, n = 4",7.65
same,pIC50,PKN3 [2]; read-out: Rep 1,7.13
same,pIC50,PKN3 [2]; read-out: Rep 2,8.21
same,pIC50,PKN3 [2]; read-out: Rep 3,8.21
same,pIC50,PKN3 [2]; read-out: Rep 4,8.47
CCOC(=O)N1CCC(n2cnc(-c3ccc(F)cc3)c2-c2ccnc(N)n2)CC1 [SB-219952],potency estimated from few doses,AAK1; CATDS: 1.33097974797153E-2,454 nM
same,potency estimated from few doses,BMP2K; CATDS: 1.0000193686827899E-2,867 nM
same,potency estimated from few doses,CLK1; CATDS: 1.18597213826205E-2,578 nM
same,potency estimated from few doses,CSNK2A1;CSNK2A3; CATDS: 1.2357704080210899E-2,529 nM
same,potency estimated from few doses,CSNK2A2; CATDS: 1.08103941261705E-2,715 nM
same,potency estimated from few doses,FLT3; CATDS: 8.0965887805869007E-3,1630 nM
same,potency estimated from few doses,FLT4; CATDS: 1.0948126782386601E-2,694 nM
same,potency estimated from few doses,GAK; CATDS: 1.8528073728162099E-2,245 nM
same,potency estimated from few doses,GSK3A; CATDS: 1.9129432777521899E-2,232 nM
same,potency estimated from few doses,GSK3B; CATDS: 1.5651651675632799E-2,331 nM
same,potency estimated from few doses,MELK; CATDS: 7.6939005676200604E-3,1970 nM
same,potency estimated from few doses,NUAK1; CATDS: 9.2511282375558092E-3,1070 nM
same,potency estimated from few doses,PAK4; CATDS: 1.1415940389083201E-2,630 nM
same,potency estimated from few doses,PKN1,795 nM
same,potency estimated from few doses,PKN3 [1]; CATDS: 9.8185291638943593E-3,909 nM
same,potency estimated from few doses,Q6ZSR9; CATDS: 1.30827275923428E-2,470 nM
same,potency estimated from few doses,RET; CATDS: 1.35684167881036E-2,436 nM
same,potency estimated from few doses,SIK2; CATDS: 1.0490419954407099E-2,769 nM
LY3009120,pIC50,"PKN3 [2]; read-out: Average, SD, n = 4",6.29
same,pIC50,PKN3 [2]; read-out: Rep 1,6.27
same,pIC50,PKN3 [2]; read-out: Rep 2,5.91
same,pIC50,PKN3 [2]; read-out: Rep 3,6.95
same,pIC50,PKN3 [2]; read-out: Rep 4,6.76
COc1ccc(Nc2ncc(C#N)c(Nc3ccccc3C(N)=O)n2)cc1N1CCN(C)CC1.Cl [GSK1558669A],potency estimated from few doses,AAK1; CATDS: 1.0489274011292E-2,164 nM
same,potency estimated from few doses,BMP2K; CATDS: 9.7460630022759408E-3,204 nM
same,potency estimated from few doses,CLK1; CATDS: 1.6853937375741E-2,52 nM
same,potency estimated from few doses,CLK4,46.4 nM
same,potency estimated from few doses,CSNK2A1;CSNK2A3; CATDS: 3.32003717220812E-2,15.7 nM
same,potency estimated from few doses,CSNK2A2; CATDS: 5.84237607609163E-2,7.02 nM
same,potency estimated from few doses,FLT3; CATDS: 2.0604812795468701E-2,35.1 nM
same,potency estimated from few doses,FLT4; CATDS: 6.1594984322683802E-2,6.55 nM
same,potency estimated from few doses,GAK; CATDS: 7.1387437274862903E-3,650 nM
same,potency estimated from few doses,GSK3A; CATDS: 2.2002232250464899E-2,31.1 nM
same,potency estimated from few doses,GSK3B; CATDS: 2.1185466534455601E-2,33.3 nM
same,potency estimated from few doses,MELK; CATDS: 6.9590061702447499E-3,733 nM
same,potency estimated from few doses,NUAK1; CATDS: 1.9495800971078701E-2,39 nM
same,potency estimated from few doses,PAK4; CATDS: 1.03985583586522E-2,168 nM
same,potency estimated from few doses,Q6ZSR9; CATDS: 1.17172228407674E-2,121 nM
same,potency estimated from few doses,RET; CATDS: 1.6777420038619099E-2,52.5 nM
same,potency estimated from few doses,SIK2; CATDS: 3.5509703257123403E-2,14.1 nM
